Results: paper PMC13541613, “GHT-SELEX demonstrates unexpectedly high intrinsic sequence specificity and complex DNA binding of many human transcription factors”

Columns and labels:
ZNF721 full-length = ZNF721 full-length (Homo sapiens, UniProt Q8TF20-2 1-923); test: HT-SELEX; 20 mM HEPES pH 7, 140 mM KCl, 5 mM NaCl, 1 mM K2HPO4, 2 mM MgSO4, 100 uM EGTA, ZnSO4, 0.1% Tween20; room temperature, 1 h; high values mean tight binding; conditions: protein: ivt; tags: eGFP (N-terminal); dsDNA, one strand shown
Outline: (§1)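 Tagged transcription factor, expressed in HEK293 lysate or cell-free extract as a full-length protein or DNA-binding-domain fragment, was held on beads. It bound a randomized 40-base DNA library during 1 h at room temperature in low-stringency HEPES/KCl buffer with Tween20. Eluted DNA went through successive PCR cycles and Illumina sequencing of ~3 million 60 bp reads per sample. A higher relative k-mer count in the selected reads denotes tighter binding.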

ZNF721 DBD2 = ZNF721 DBD2 (Homo sapiens, UniProt Q8TF20-2 395-923); test: as above; conditions: protein: ivt; tags: eGFP (N-terminal); dsDNA, one strand shown
Outline: as §1

Chain of ZNF721 full-length (Q8TF20 other isoform, or with tags, fused parts or gaps): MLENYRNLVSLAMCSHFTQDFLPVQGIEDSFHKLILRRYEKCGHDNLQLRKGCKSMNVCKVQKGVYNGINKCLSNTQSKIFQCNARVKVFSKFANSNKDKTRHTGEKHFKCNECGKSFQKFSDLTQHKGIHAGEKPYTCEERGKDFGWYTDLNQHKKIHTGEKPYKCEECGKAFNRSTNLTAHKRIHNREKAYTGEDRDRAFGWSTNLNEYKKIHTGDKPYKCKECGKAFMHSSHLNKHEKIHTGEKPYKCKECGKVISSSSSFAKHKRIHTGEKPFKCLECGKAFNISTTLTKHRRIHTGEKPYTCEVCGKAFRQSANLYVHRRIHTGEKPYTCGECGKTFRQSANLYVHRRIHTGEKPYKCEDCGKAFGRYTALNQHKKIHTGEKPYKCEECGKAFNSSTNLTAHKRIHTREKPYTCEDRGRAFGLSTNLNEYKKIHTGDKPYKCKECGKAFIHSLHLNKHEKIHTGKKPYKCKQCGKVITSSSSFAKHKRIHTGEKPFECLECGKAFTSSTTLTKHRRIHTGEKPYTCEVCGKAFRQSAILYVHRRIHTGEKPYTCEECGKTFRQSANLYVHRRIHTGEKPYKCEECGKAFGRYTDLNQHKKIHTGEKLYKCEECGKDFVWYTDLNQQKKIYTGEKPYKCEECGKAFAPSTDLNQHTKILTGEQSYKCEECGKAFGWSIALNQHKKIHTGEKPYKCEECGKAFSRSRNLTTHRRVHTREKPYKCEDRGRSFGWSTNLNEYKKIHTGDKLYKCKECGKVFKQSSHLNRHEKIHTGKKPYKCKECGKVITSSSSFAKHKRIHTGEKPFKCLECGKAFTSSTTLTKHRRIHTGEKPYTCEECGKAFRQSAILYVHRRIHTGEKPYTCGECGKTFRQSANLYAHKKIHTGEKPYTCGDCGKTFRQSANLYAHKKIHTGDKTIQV
Chain of ZNF721 DBD2 (Q8TF20 383-911): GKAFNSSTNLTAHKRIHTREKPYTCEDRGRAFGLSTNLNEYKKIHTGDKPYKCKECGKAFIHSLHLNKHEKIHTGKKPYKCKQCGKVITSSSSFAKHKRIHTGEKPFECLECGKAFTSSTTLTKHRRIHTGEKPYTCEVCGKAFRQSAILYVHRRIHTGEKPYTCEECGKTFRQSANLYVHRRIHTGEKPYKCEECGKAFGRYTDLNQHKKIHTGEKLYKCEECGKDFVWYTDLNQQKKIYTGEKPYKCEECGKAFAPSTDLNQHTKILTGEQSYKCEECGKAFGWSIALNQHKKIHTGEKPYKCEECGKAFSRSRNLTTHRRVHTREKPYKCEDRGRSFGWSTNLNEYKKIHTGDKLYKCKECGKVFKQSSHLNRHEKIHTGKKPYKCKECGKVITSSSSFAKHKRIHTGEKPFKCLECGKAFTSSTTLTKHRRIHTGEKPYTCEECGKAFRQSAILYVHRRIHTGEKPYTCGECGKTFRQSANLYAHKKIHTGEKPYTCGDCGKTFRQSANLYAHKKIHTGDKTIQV

AAACAGGATA
binding signal (ZNF721 full-length): 0.111 relative 10-mer count
binding signal (ZNF721 DBD2): 0.121 relative 10-mer count

AAAACAGTAC
binding signal (ZNF721 full-length): 0.126 relative 10-mer count
binding signal (ZNF721 DBD2): 0.166 relative 10-mer count

AAACAAACAG
binding signal (ZNF721 full-length): 0.143 relative 10-mer count
binding signal (ZNF721 DBD2): 0.0858 relative 10-mer count

AAAACAGCCC
binding signal (ZNF721 full-length): 0.152 relative 10-mer count
binding signal (ZNF721 DBD2): 0.156 relative 10-mer count

ATAAAAACAG
binding signal (ZNF721 full-length): 0.11 relative 10-mer count
binding signal (ZNF721 DBD2): 0.148 relative 10-mer count

ACGAAAACAG
binding signal (ZNF721 full-length): 0.106 relative 10-mer count
binding signal (ZNF721 DBD2): 0.149 relative 10-mer count

AAAGAAACAG
binding signal (ZNF721 full-length): 0.126 relative 10-mer count
binding signal (ZNF721 DBD2): 0.119 relative 10-mer count

CAGTGTATCC
binding signal (ZNF721 full-length): 0.208 relative 10-mer count
binding signal (ZNF721 DBD2): 0.401 relative 10-mer count

AAACTAGCAT
binding signal (ZNF721 full-length): 0.118 relative 10-mer count
binding signal (ZNF721 DBD2): 0.175 relative 10-mer count

CAGAGTACCC
binding signal (ZNF721 full-length): 0.125 relative 10-mer count
binding signal (ZNF721 DBD2): 0.18 relative 10-mer count

AAACAGCGTC
binding signal (ZNF721 full-length): 0.206 relative 10-mer count
binding signal (ZNF721 DBD2): 0.277 relative 10-mer count

AATAAAACAG
binding signal (ZNF721 full-length): 0.132 relative 10-mer count
binding signal (ZNF721 DBD2): 0.168 relative 10-mer count

AAGCAGTGTA
binding signal (ZNF721 full-length): 0.142 relative 10-mer count
binding signal (ZNF721 DBD2): 0.18 relative 10-mer count

ACAGTGTTGC
binding signal (ZNF721 full-length): 0.13 relative 10-mer count
binding signal (ZNF721 DBD2): 0.341 relative 10-mer count

AAAACAGTGT
binding signal (ZNF721 full-length): 0.495 relative 10-mer count
binding signal (ZNF721 DBD2): 0.712 relative 10-mer count

CGCTGTTTTA
binding signal (ZNF721 full-length): 0.126 relative 10-mer count
binding signal (ZNF721 DBD2): 0.174 relative 10-mer count

ACAGCATGAC
binding signal (ZNF721 full-length): 0.209 relative 10-mer count
binding signal (ZNF721 DBD2): 0.295 relative 10-mer count

ACGCTGTTTC
binding signal (ZNF721 full-length): 0.13 relative 10-mer count
binding signal (ZNF721 DBD2): 0.199 relative 10-mer count

AAAACAGCGG
binding signal (ZNF721 full-length): 0.134 relative 10-mer count
binding signal (ZNF721 DBD2): 0.189 relative 10-mer count

AACACTGCTT
binding signal (ZNF721 full-length): 0.388 relative 10-mer count
binding signal (ZNF721 DBD2): 0.495 relative 10-mer count

AACGCTGCTT
binding signal (ZNF721 full-length): 0.207 relative 10-mer count
binding signal (ZNF721 DBD2): 0.327 relative 10-mer count

AACAGCATAT
binding signal (ZNF721 full-length): 0.118 relative 10-mer count
binding signal (ZNF721 DBD2): 0.181 relative 10-mer count

CAGTGTTGCC
binding signal (ZNF721 full-length): 0.253 relative 10-mer count
binding signal (ZNF721 DBD2): 0.686 relative 10-mer count

AACAGCGTAC
binding signal (ZNF721 full-length): 0.19 relative 10-mer count
binding signal (ZNF721 DBD2): 0.275 relative 10-mer count

CAGCGTTTCC
binding signal (ZNF721 full-length): 0.342 relative 10-mer count
binding signal (ZNF721 DBD2): 0.861 relative 10-mer count

AAACAGAGTA
binding signal (ZNF721 full-length): 0.198 relative 10-mer count
binding signal (ZNF721 DBD2): 0.22 relative 10-mer count

ATAAAACAGC
binding signal (ZNF721 full-length): 0.158 relative 10-mer count
binding signal (ZNF721 DBD2): 0.214 relative 10-mer count

CAGCATATCC
binding signal (ZNF721 full-length): 0.162 relative 10-mer count
binding signal (ZNF721 DBD2): 0.216 relative 10-mer count

CAGCGTTGCC
binding signal (ZNF721 full-length): 0.143 relative 10-mer count
binding signal (ZNF721 DBD2): 0.423 relative 10-mer count

ACAGCATATC
binding signal (ZNF721 full-length): 0.126 relative 10-mer count
binding signal (ZNF721 DBD2): 0.174 relative 10-mer count

CAGGGTATCC
binding signal (ZNF721 full-length): 0.221 relative 10-mer count
binding signal (ZNF721 DBD2): 0.431 relative 10-mer count

AAAAACAGCC
binding signal (ZNF721 full-length): 0.167 relative 10-mer count
binding signal (ZNF721 DBD2): 0.172 relative 10-mer count

AAAGCAGTGT
binding signal (ZNF721 full-length): 0.513 relative 10-mer count
binding signal (ZNF721 DBD2): 0.632 relative 10-mer count

AACAGTGTAT
binding signal (ZNF721 full-length): 0.129 relative 10-mer count
binding signal (ZNF721 DBD2): 0.199 relative 10-mer count

AACAAAGCAG
binding signal (ZNF721 full-length): 0.243 relative 10-mer count
binding signal (ZNF721 DBD2): 0.29 relative 10-mer count

AAACACTGTT
binding signal (ZNF721 full-length): 0.135 relative 10-mer count
binding signal (ZNF721 DBD2): 0.266 relative 10-mer count

CAAAAACAGC
binding signal (ZNF721 full-length): 0.163 relative 10-mer count
binding signal (ZNF721 DBD2): 0.251 relative 10-mer count

AAACAGCAGC
binding signal (ZNF721 full-length): 0.122 relative 10-mer count
binding signal (ZNF721 DBD2): 0.135 relative 10-mer count

ACAGCATCCC
binding signal (ZNF721 full-length): 0.114 relative 10-mer count
binding signal (ZNF721 DBD2): 0.088 relative 10-mer count

AGAAAACAGC
binding signal (ZNF721 full-length): 0.251 relative 10-mer count
binding signal (ZNF721 DBD2): 0.322 relative 10-mer count
